Results filed as inconclusive are left out. Values without a mark were called inactive. Calls of active or inactive are those of the source. The call rests on the fitted dose curve; in most records, active means well fitted curve in the direction sought with a large enough effect; inconclusive means small, poorly fitted or top-dose-only effect, or another doubt; inactive means no such curve, though single readings can be large; an effect the other way counts as inactive or inconclusive. Non-standard residues stand in square brackets, D forms with d. Residues, ends and D or L forms follow the SMILES beside them. *: point of attachment. Sta = CC(C)C[C@H](N)[C@@H](O)CC(=O)O; Isovaleryl = CC(C)CC(=O)*
Tested on: not listed separately
Test: qHTS to identify inhibitors of the type 1 interferon - major histocompatibility complex class I in skeletal muscle: primary screen against the NCATS Pharmaceutical Collection (AID 1347407);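 further: luminescence of HiBiT knocked into endogenous HLA-B as interferon-induced MHC class I level; on the % scale 0 is the no-effect control and ±100 the full control effect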
Settings: human skeletal muscle cells, IFN-b-induced MHC-I HiBiT luminescence, 24 h; series mostly up to 45.9 µM; activity change, negative = inhibition: at the top concentration
How it was run: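 A qHTS format is used: 8-point, 1:5 compound series with 46 uM top final concentration, applied alongside 4 ng/ml IFN-beta to HLA-B*08:01-HiBiT knock-in myoblasts. Luminescence is measured after 24 h treatment.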

SMILES	activity change, negative = inhibition [%]	Potency
Cc1ncc([N+](=O)[O-])n1CC(C)O (configuration not stated)	7.59	–
CCCCN(CCCC)CCC(O)c1cc2c(Cl)cc(Cl)cc2c2cc(C(F)(F)F)ccc12 (configuration not stated)	-22.1	–
CCCOc1ccc2nc(NC(=O)OC)[nH]c2c1	-19.8	–
O=C(NCC1CCCCN1)c1cc(OCC(F)(F)F)ccc1OCC(F)(F)F (configuration not stated)	3.76	–
CC(C)c1ccc2oc3nc(N)c(C(=O)O)cc3c(=O)c2c1	0.589	–
Nc1cccc2c1CN(C1CCC(=O)NC1=O)C2=O (configuration not stated)	-0.862	–
O=C(O)c1cc(=O)c2c(OCC(O)COc3cccc4oc(C(=O)O)cc(=O)c34)cccc2o1	8.32	–
CC1=C(C)C(=O)C(C(CCCCCC(=O)O)c2ccccc2)=C(C)C1=O (configuration not stated)	1.73	–
O=C(NC(Cc1cc(=O)[nH]c2ccccc12)C(=O)O)c1ccc(Cl)cc1 (configuration not stated)	2.68	–
Nc1ncn([C@H]2C[C@H](O)[C@@H](CO)O2)c(=O)n1	10.1	–
CCOC(=O)c1c(C)n(C)c2ccc(O)cc12	0.105	–
COc1cc2nc(N3CCN(C(=O)C4CCCO4)CC3)nc(N)c2cc1OC (configuration not stated)	-17.7	–
CN(C)C(=O)COC(=O)Cc1ccc(OC(=O)c2ccc(N=C(N)N)cc2)cc1	9.93	–
CCCCc1ccc2nc(NC(=O)OC)[nH]c2c1	-23.8	–
NS(=O)(=O)c1cc(C(=O)O)c(NCc2ccco2)cc1Cl	2.68	–
Nc1ccc(S(N)(=O)=O)cc1	-2.22	–
CC(C)Oc1ccc2c(=O)c(-c3ccccc3)coc2c1	–	inactive
Cc1ccc(C)c(OCCCC(C)(C)C(=O)O)c1	3.69	–
Cc1c(C(=O)NN2CCCCC2)nn(-c2ccc(Cl)cc2Cl)c1-c1ccc(Cl)cc1	-6.97	–
Cc1cccc(CN2CCN(C(c3ccccc3)c3ccc(Cl)cc3)CC2)c1 (configuration not stated)	-14.7	–

Tested on: not listed separately
Test: qHTS to identify inhibitors of the type 1 interferon - major histocompatibility complex class I in skeletal muscle: primary screen against the NCATS Mechanism Interrogation Plate v5.0 (MIPE) Libary (AID 1347411);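 further: plate controls were vehicle for no effect and reference inhibitor for full effect; nearly all actives have a fitted effect of over 65% in size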
Settings: iHSKM cells + IFN-b, HiBiT-tagged MHC-I luminescence, 24 h; series mostly up to 45.8 µM; activity change, negative = inhibition: at the top concentration
How it was run: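 IFN-beta-driven (4 ng/ml) HLA-B-HiBit expression in CRISPR-tagged C25cl48 myoblasts; compounds 11-pt, 1:3, max 46 uM, 24 hr exposure; lytic NanoLuc complementation luminescence.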

SMILES	activity change, negative = inhibition [%]
O=C(NCCO[N+](=O)[O-])c1cccnc1	13.7
N=C(N)c1ccc2cc(OC(=O)c3ccc(N=C(N)N)cc3)ccc2c1	-1
CCN(CC)CCOc1ccc(Cc2ccccc2)cc1	33.8
CC(C)CC(=O)N[C@H](C(=O)N[C@H](C(=O)N[C@@H](CC(C)C)[C@@H](O)CC(=O)N[C@@H](C)C(=O)N[C@@H](CC(C)C)[C@@H](O)CC(=O)O)C(C)C)C(C)C (Isovaleryl-VV[Sta]A[Sta]-OH)	0.425
CC(C)[C@H](N)C(=O)OCCOCn1cnc2c(=O)[nH]c(N)nc21	-1.9
CN1CCC(=C2c3ccccc3CCc3sccc32)CC1	34.5
Cc1cc2cc3c(C)cc(=O)oc3c(C)c2o1	-8.36
Cc1cc(=O)oc2cc(O)ccc12	-13.5
Cc1ncc([N+](=O)[O-])n1CC(C)O (configuration not stated)	-9.42
O=C(O)c1cc(=O)c2c(OCC(O)COc3cccc4oc(C(=O)O)cc(=O)c34)cccc2o1	6.03
CC1=C(C)C(=O)C(C(CCCCCC(=O)O)c2ccccc2)=C(C)C1=O (configuration not stated)	12.2
CCOC(=O)c1c(C)n(C)c2ccc(O)cc12	-14.1
CN(C)C(=O)COC(=O)Cc1ccc(OC(=O)c2ccc(N=C(N)N)cc2)cc1	-3.32
Nc1ccc(S(N)(=O)=O)cc1	-2.19
CC(C)Oc1ccc2c(=O)c(-c3ccccc3)coc2c1	-23.2

Molecular target: Protein phosphatase 1D (Homo sapiens) (UniProt O15297)
Sequence (O15297 whole entry, looked up): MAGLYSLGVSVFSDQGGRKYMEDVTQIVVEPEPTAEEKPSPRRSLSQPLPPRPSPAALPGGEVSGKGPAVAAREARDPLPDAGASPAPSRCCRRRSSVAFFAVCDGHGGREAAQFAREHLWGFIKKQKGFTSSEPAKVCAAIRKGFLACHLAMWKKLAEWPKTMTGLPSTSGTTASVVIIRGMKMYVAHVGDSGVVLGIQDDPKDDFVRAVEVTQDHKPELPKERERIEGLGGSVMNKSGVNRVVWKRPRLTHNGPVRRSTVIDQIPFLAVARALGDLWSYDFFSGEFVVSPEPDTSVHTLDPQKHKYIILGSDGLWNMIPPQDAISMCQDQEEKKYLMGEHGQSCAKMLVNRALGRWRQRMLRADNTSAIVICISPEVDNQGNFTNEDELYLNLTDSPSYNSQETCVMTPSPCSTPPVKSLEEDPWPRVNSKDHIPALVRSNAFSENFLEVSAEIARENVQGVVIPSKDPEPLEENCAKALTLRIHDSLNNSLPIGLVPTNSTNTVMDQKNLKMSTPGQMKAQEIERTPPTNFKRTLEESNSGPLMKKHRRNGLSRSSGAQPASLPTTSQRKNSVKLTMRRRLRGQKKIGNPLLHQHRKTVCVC
Test: RapidFire Mass Spectrometry qHTS Assay for Modulators of WT P53-Induced Phosphatase 1 (WIP1) (AID 1347424);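 further: plate controls were DMSO wells for no effect and GSK830371 inhibitor control at 10 µM for full effect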
Settings: WIP1 dephosphorylation of phosphopeptide, RapidFire MS; series mostly up to 63 µM; activity change, negative = inhibition: at the top concentration
How it was run: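 RapidFire MS readout of dephosphorylated VEPPL-S-QETFS product, with 1 uM isotope-labelled peptide standard. Reaction: 10 nM WIP1, 2 uM phosphopeptide substrate, 5 min, room temperature, after 1 h compound preincubation; stopped with 0.5% formic acid.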

SMILES	activity change, negative = inhibition [%]	Potency
Cc1cc(C2CCCCC2)n(O)c(=O)c1	16.2	–
N=C(N=C(N)N)N1CCOCC1	-4.98	–
O=C(NCCO[N+](=O)[O-])c1cccnc1	9.49	–
COC1=C(OC)C(=O)C(CCCCCCCCCCO)=C(C)C1=O	61.1	–
Cc1cccc(C)c1OCC(=O)N[C@@H](Cc1ccccc1)[C@@H](O)C[C@H](Cc1ccccc1)NC(=O)[C@H](C(C)C)N1CCCNC1=O	44.8	–
N=C(N)c1ccc2cc(OC(=O)c3ccc(N=C(N)N)cc3)ccc2c1	-0.627	–
CCCCC(CC)COC(=O)C(C#N)=C(c1ccccc1)c1ccccc1 (configuration not stated)	26	–
CCN(CC)CCOc1ccc(Cc2ccccc2)cc1	5.49	–
CC(C)CC(=O)N[C@H](C(=O)N[C@H](C(=O)N[C@@H](CC(C)C)[C@@H](O)CC(=O)N[C@@H](C)C(=O)N[C@@H](CC(C)C)[C@@H](O)CC(=O)O)C(C)C)C(C)C (Isovaleryl-VV[Sta]A[Sta]-OH)	7.17	–
CCCc1cc(=O)[nH]c(=S)[nH]1	-1.13	–
CC(C)[C@H](N)C(=O)OCCOCn1cnc2c(=O)[nH]c(N)nc21	2.65	–
CN1CCC(=C2c3ccccc3CCc3sccc32)CC1	23.1	–
Cc1cc2cc3c(C)cc(=O)oc3c(C)c2o1	-8.45	–
NC(=O)Cc1cccc(C(=O)c2ccccc2)c1N	-5.14	–
CCCCCCCCOc1ccccc1C(=O)Nc1ccc(C(=O)OCC[N+](C)(CC)CC)cc1	36.2	–
CC1=C(C(=O)O)N2C(=O)[C@@H](NC(=O)[C@H](N)C3=CCC=CC3)[C@H]2SC1	-7.78	–
Cc1cc(=O)oc2cc(O)ccc12	8.9	–
Cc1ncc([N+](=O)[O-])n1CC(C)O (configuration not stated)	7.26	–
CCCCN(CCCC)CCC(O)c1cc2c(Cl)cc(Cl)cc2c2cc(C(F)(F)F)ccc12 (configuration not stated)	43.8	–

SMILES	activity change, negative = inhibition [%]	Potency
CCCOc1ccc2nc(NC(=O)OC)[nH]c2c1	11.9	–
O=C(NCC1CCCCN1)c1cc(OCC(F)(F)F)ccc1OCC(F)(F)F (configuration not stated)	24.1	–
CC(C)c1ccc2oc3nc(N)c(C(=O)O)cc3c(=O)c2c1	-1.25	–
Nc1cccc2c1CN(C1CCC(=O)NC1=O)C2=O (configuration not stated)	-4.23	–
O=C(O)c1cc(=O)c2c(OCC(O)COc3cccc4oc(C(=O)O)cc(=O)c34)cccc2o1	-4.26	–
CC1=C(C)C(=O)C(C(CCCCCC(=O)O)c2ccccc2)=C(C)C1=O (configuration not stated)	-14.5	–
O=C(NC(Cc1cc(=O)[nH]c2ccccc12)C(=O)O)c1ccc(Cl)cc1 (configuration not stated)	2.79	–
Nc1ncn([C@H]2C[C@H](O)[C@@H](CO)O2)c(=O)n1	11.4	–
CCOC(=O)c1c(C)n(C)c2ccc(O)cc12	11.1	–
COc1cc2nc(N3CCN(C(=O)C4CCCO4)CC3)nc(N)c2cc1OC (configuration not stated)	-2.95	–
CN(C)C(=O)COC(=O)Cc1ccc(OC(=O)c2ccc(N=C(N)N)cc2)cc1	-6.16	–
CCCCc1ccc2nc(NC(=O)OC)[nH]c2c1	-9.58	–
NS(=O)(=O)c1cc(C(=O)O)c(NCc2ccco2)cc1Cl	-24.3	–
Nc1ccc(S(N)(=O)=O)cc1	0.91	–
CC(C)Oc1ccc2c(=O)c(-c3ccccc3)coc2c1	–	inactive
Cc1ccc(C)c(OCCCC(C)(C)C(=O)O)c1	2.28	–
Cc1c(C(=O)NN2CCCCC2)nn(-c2ccc(Cl)cc2Cl)c1-c1ccc(Cl)cc1	3.54	–
Cc1cccc(CN2CCN(C(c3ccccc3)c3ccc(Cl)cc3)CC2)c1 (configuration not stated)	17.1	–
